Among the data in PubChem BioAssay AID485275 (NMMLSC, 2010) are inhibition values, retold here.

Molecules are shown by their SMILES. In all, about 330,000 compounds went through this assay and about 1,400 (0.42%) were called active. The full list was thinned out, with actives kept by preference. A number with no mark means an inactive call.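 Rule for the calls: active = plate passing quality check with inhibition over a set limit, or well fluorescence over plate mean plus 4 SD; inactive = the rest.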

A short description of this assay: inhibitors of Candida efflux pumps in yeast, primary screen, S. cerevisiae, Nile Red, multiplex (AID 485275).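 Note: Nile Red retained in pooled yeast measured as flow cytometry median fluorescence; 0% = buffer negative control and 100% = Enniatin B positive control; higher means more Nile Red kept so more efflux inhibition.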 The following applies: S. cerevisiae Candida pump triplex, at 10 µM, hits give high values.
As usually defined, the inhibition is the change of the read-out against control, counted positive when it falls. Take `COc1ccc(C(=O)C2CCCN(Cc3ccc4nonc4c3)C2)c(C)c1` (configuration not stated): the inhibition is 0.05%.
In the case of `CC(=C/c1ccccc1)/C=N/NC(=O)c1cc(C)oc1C`, the inhibition is 0.06%.
For `CCOc1ccc(CCNC(=O)Nc2ccccc2)cc1OCC`, the inhibition is -0.23%.
`CC(C)C(=O)N1CCN(c2nc(-c3ccccc3)c3c(c2C#N)CC(C)(C)OC3)CC1`: the inhibition was -0.13%.
`O=C(CCN1C(=O)C2C3C=CC(C3)C2C1=O)Oc1ccc2ccccc2c1` (configuration not stated): the inhibition was 0.01%.
The result for `CSCCC(NS(=O)(=O)c1ccc(C)cc1)C(=O)N1CCCC1` (configuration not stated) reads 1.45% (active).
To `Cc1cccc(NC(=O)C2CCCN2S(=O)(=O)c2ccc(F)cc2)c1C` (configuration not stated) belongs -0.01%; to `O=C1CCN(CCc2ccccc2)CCN1CCOc1ccccc1`, -0.09%.
The result for `O=C(CSC1CC(=O)N(CCc2ccccc2)C1=O)Nc1ccc(Cl)cc1` (configuration not stated) reads 0.17%; that for `CCCN1CNC(=S)N(CCc2ccccc2)C1`, -0.07%; that for `COc1ccc(C2/C(=C(/O)c3ccc4c(c3)CC(C)O4)C(=O)C(=O)N2Cc2ccncc2)cc1` (configuration not stated), 0.59%.
For `CCOc1ccc(C2/C(=C(/O)c3ccc4c(c3)CC(C)O4)C(=O)C(=O)N2CCCn2ccnc2)cc1` (configuration not stated), the inhibition is 4.24% (active).
For the compound `O=C(N/N=C\c1cc2c(cc1Cl)OCO2)c1ccc(Br)s1`, the inhibition is 0.06%.
With `CC(=O)Nc1ccc(/C(C)=N/NC(=O)CN(c2ccccc2Br)S(C)(=O)=O)cc1`, the inhibition was 0.36%.
In the case of `Cc1c(C(=O)NCCN2C(=O)S/C(=C\c3cccs3)C2=O)cccc1[N+](=O)[O-]`, the inhibition is 0.33%.
For the compound `CCN(CC)CC(=O)Nc1nn(-c2ccccc2)nc1C(N)=O`, the inhibition was 0.02%.
As to `C[n+]1ccc(/C=C/c2c[nH]c3ccccc23)cc1`, the inhibition was 2.57% (active).
Take `CC(/C=C/c1ccccc1)=N\NC(=O)C1CC1(C)c1ccccc1` (configuration not stated): the inhibition is 2.26% (active).
Turning to `CCCSc1ccc([C@H]2N[C@@](Cc3ccccc3)(C(=O)OC)[C@H]3C(=O)N(C)C(=O)[C@@H]23)cc1`, the inhibition is 0.02%.
On to `O=C(O)c1ccccc1-c1ccccc1C(=O)Nc1ccccc1Br`, for which the inhibition is -0.16%.
`Cc1ccc(C(=O)COC(=O)CCN2C(=O)C3C4CCC(C4)C3C2=O)cc1C` (configuration not stated): the inhibition is -0.13%.
To `CC(C)c1ccc2oc(=O)cc(CN3CCN(Cc4ccccc4)CC3)c2c1` belongs -0.11%; to `Cc1nnc(SCC(=O)NC(=O)NC2CCCC2)n1N`, 0.12%; to `O=C(COC(=O)Cn1cnc2ccccc2c1=O)NCc1ccccc1Cl`, 0.17%.
To `C=CCC[C@@H](Cc1ccc(F)cc1)C(=O)OC[C@H](Cc1c[nH]c2ccccc12)NC(=O)[C@@H](CC=C)CC(=O)N(CCO)Cc1ccccc1` belongs 149% (active); to `O=C(CC(=O)N/N=C\c1cccc(Cl)c1Cl)NCc1ccccc1`, 0.27%; to `CC1CC(C)CN(C(=O)C2CC(=O)N(c3ccc(F)cc3)C2)C1` (configuration not stated), -0.06%.
Turning to `CCOC(OCC)c1ccc(/C=C\c2nccc(N)n2)cc1`, the inhibition was -0.05%.
`NC(=O)C1CCN(CC(O)CSc2ccc(F)cc2)CC1` (configuration not stated): the inhibition was -0.06%.
To `CCn1c(SCC(=O)N/N=C/c2ccccc2OCC(=O)O)nnc1-c1ccc(C(C)(C)C)cc1` belongs 0.05%; to `O=C(CCCN1C(=O)CSc2ncccc21)N1CCN(c2cccc(C(F)(F)F)c2)CC1`, 0.01%; to `Cc1cccc(NC(=O)COc2ccccc2C)n1`, 1.07% (active).
The result for `CCC(Cc1ccccc1)NS(=O)(=O)c1ccc2c(c1)NC(=O)CS2` (configuration not stated) reads -0.01%; that for `COc1ccc(CNc2ccc3c(c2)CCC3)cc1OC`, 0%; that for `COc1ccccc1-c1sc2ccccc2c1-c1ccc(Br)nc1`, -0.34%.
The result for `CCC1(CC)NC(=O)N(CC(=O)OCC(=O)NC(=O)c2ccccc2)C1=O` reads 0.07%; that for `O=C(CNC(=O)c1ccc(-c2ccccc2)cc1)OCc1ccc(Cl)cc1`, 17.2% (active); that for `Cn1nnnc1SCC(=O)Nc1ccccc1C(=O)NC1CC1`, 0%.
As for `CC(C)N1CCC(N2CCN(Cc3cccnc3)CC2CCO)CC1` (configuration not stated), the inhibition is 0.28%.
In the case of `O=S(=O)(NCC1OCCc2ccccc21)c1ccccc1` (configuration not stated), the inhibition is -0.08%.
As for `O=C(NCc1ccc2c(c1)OCO2)C(=O)NCC1OCCN1S(=O)(=O)c1ccc(F)cc1` (configuration not stated), the inhibition is 0.25%.
To `COc1ccc(C2=NN(C(=O)c3ccccc3C(=O)O)C(c3ccccc3O)C2)cc1` (configuration not stated) belongs -0.05%.
To `CC1(C)Cc2c(cnn2-c2cccc(F)c2)C(NC(=O)c2cc[n+]([O-])cc2)C1` (configuration not stated) belongs 0.12%.
Regarding `CC[C@]1(C(=O)OC)[C@H]2C(=O)N(Cc3ccccc3)C(=O)[C@H]2[C@H]2CN=C(SCc3ccc(Cl)cc3)N21`, the inhibition was 0.03%.
The result for `Cc1ccc(C(=O)NCC(=O)OCc2nnc(-c3ccccc3)o2)cc1` reads 0.08%.
With `O=C(Cc1ccccc1Cl)N1CCN(c2ccccn2)CC1`, the inhibition is -0.02%.
On to `CCOC(=O)C1CCN(C(c2cc3cc(C)cc(C)c3[nH]c2=O)c2nnnn2C2CCCCC2)CC1` (configuration not stated), for which the inhibition is 0.07%.
Regarding `COc1cccc(CNC(=O)C(=O)NCCC2CCCCN2S(=O)(=O)c2ccc(C)cc2)c1` (configuration not stated), the inhibition was 0.03%.
The result for `COC(=O)c1ccc2c(c1)S(=O)(=O)NC(=NCCCN1CCOCC1)S2` reads 0%; that for `CCOC(=O)CNC(=O)CSc1nnnn1-c1cc(C)ccc1C`, 0.92% (active); that for `COc1ccc(OCC(=O)NNC(=O)C2CCC2)cc1`, 0.28%.
In the case of `C=CC[C@H](CC(=O)NCCO)C(=O)N[C@@H](COC(=O)[C@@H](CC=C)Cc1ccc(F)cc1)Cc1c[nH]c2ccccc12`, the inhibition is -0.26%.
On to `NNC(=O)COc1ccc(C2SCCS2)cc1`, for which the inhibition was 0.52% (active).
For the compound `CCc1ccc(NC(=O)Cn2ncn3c(cc4ccccc43)c2=O)cc1`, the inhibition is 0.97% (active).
On to `O=C(CSc1nnc(-c2cccnc2)n1Cc1ccco1)c1ccc(Cl)c(Cl)c1`, for which the inhibition is 0.84% (active).
In the case of `Cc1cc(/C=N/NC(=O)CC2(C)OCCO2)c(C)n1-c1ccc(Cl)c(Cl)c1`, the inhibition is 1.6% (active).
As for `CCC(=O)Nc1ccc(S(=O)(=O)Nc2c(NC)c3ccccc3oc2=O)cc1`, the inhibition is 0.02%.
On to `CN(C)S(=O)(=O)c1cc(C(=O)Nc2ccn(C)n2)c(Cl)cc1Cl`, for which the inhibition is 52.3% (active).
The result for `Cc1nn(C)cc1C(=O)c1ccccc1` reads -0.06%; that for `Cc1ccccc1Nc1nc(-c2cccnc2)cs1`, 0.3%; that for `Cc1ccc(N2CCN(c3ccc(C)cc3)C2c2ccccn2)cc1`, 0.22%.
On to `CCn1cc(C(=O)N2CC(C)CC(C)C2)c(=O)c2cc(S(=O)(=O)N3CCCC3)ccc21` (configuration not stated), for which the inhibition is 0.08%.
Turning to `O=C(OCc1ccc(Br)cc1)c1cccc(-c2nnc(-c3ccccc3)o2)c1`, the inhibition is 0.06%.
`CN=C(c1ccccc1)c1c(C)cccc1C`: the inhibition is 23.6% (active).
With `O=C(NCC(=O)N1CCN(c2ncc(C(F)(F)F)cc2Cl)CC1)c1ccc(Br)o1`, the inhibition was -0.34%.
Regarding `CC(=O)N1c2ccccc2N(Cc2ccc([N+](=O)[O-])cc2)C(=O)C1(C)C`, the inhibition is 0.1%.
On to `COc1ccccc1/C=N/N1CCN(Cc2ccccc2Cl)CC1`, for which the inhibition is -0.11%.
Turning to `Cc1ccc(C(=O)Nc2nc3ccc(Cl)cc3s2)o1`, the inhibition was -0.17%.
The result for `O=C(CN1C2CCC1CC(NC(=O)C1CC1)C2)NCc1ccccc1` (configuration not stated) reads -0.03%; that for `COc1ccccc1CSc1ncc(-c2ccc([N+](=O)[O-])cc2)[nH]1`, 18.3% (active).
Turning to `N#C/C(=C/c1ccc(N2CCCCC2)o1)C(=O)NCCc1c[nH]c2ccccc12`, the inhibition is -0.28%.
As to `COc1cccc(NC(=O)CN(C)C(=O)Cc2ccc(Cl)cc2Cl)c1`, the inhibition is -0.07%.
The result for `CC(=O)c1ccc(N2CCN(C(=O)C3CCN(S(=O)(=O)c4ccc5c(c4)CC(C)N5C(=O)C4CC4)CC3)CC2)cc1` (configuration not stated) reads 40.5% (active); that for `COc1cc(NC(=O)c2ccc3c(c2)OCO3)ccc1NC(=O)c1cccs1`, -0.1%.
In the case of `Cc1c(CCO)sc[n+]1CC(=O)OC12CC3CC(CC(C3)C1)C2`, the inhibition is -0.46%.
For the compound `Cc1cccc(-n2c(C)cc(/C=N\NC(=O)c3cccs3)c2C)c1`, the inhibition is -0.56%.
The result for `CSCCC(NC(=O)COc1ccccc1)C(=O)OCCOc1ccc(Br)cc1` (configuration not stated) reads 0.49% (active).
Take `O=C(O)CCCCCCCCCC[n+]1ccccc1`: the inhibition is 0.3%.
As for `Cn1nc(C(C)(C)C)c(NC(=O)c2sccc2Cl)c1C(C)(C)C`, the inhibition is 0.22%.
As for `CC1CCCCC1NC(=O)Cn1c(=O)cnc2ccccc21` (configuration not stated), the inhibition is -0.23%.
As for `CCCN(CC(=O)Nc1ccccc1C)C(=O)c1ccc2[nH]c3c(c2c1)CC(C)CC3` (configuration not stated), the inhibition was 0.26%.
As for `CC1CCc2c(sc3c2C2=NS(=O)(=O)CCN2C=N3)C1` (configuration not stated), the inhibition is 0.15%.
`COc1ccc(-c2sc3ccccc3c2-c2ccc(OCCN3CCOCC3)cc2)cc1`: the inhibition was 0.31%.
Regarding `COc1ccccc1NC(=O)[C@H](COCc1ccccc1)NC(=O)OC(C)(C)C`, the inhibition was -0.12%.
Turning to `CCOc1ccccc1/C=c1\sc2nc(-c3ccco3)nn2c1=O`, the inhibition is 3.16% (active).
The result for `CCOC(=O)c1c(NC(=S)Nc2ccccc2)sc2c1CCN(C)C2` reads -0.02%.
The result for `Nc1ccc(N=Nc2ccccc2Cl)c(N)n1` reads 0.15%; that for `Cc1cccc(NC(=O)COc2ccc(Br)cc2C)n1`, -0.04%.
Turning to `COc1cccc(N(CC(=O)NC2CCCC2)C(=O)Cn2nnc(-c3ccc(C)o3)n2)c1`, the inhibition was -0.2%.
`CCOC(=O)N1CCN(S(=O)(=O)c2ccc(C(=O)Nc3ccc(F)cc3F)cc2)CC1`: the inhibition is -0.12%.
To `Cc1ccc2[nH]c3c(=O)n(CC(=O)NCCc4ccc(Cl)cc4)ncc3c2c1` belongs 0.66% (active); to `N#Cc1ccc(CN2CCN(CC(=O)Nc3ccccc3C(=O)NC3CC3)CC2)cc1`, 0.14%.
